Among the data in PubChem BioAssay AID1259343 (VanderVen Lab, College of Veterinary Medicine, Cornell …, 2017) are inhibition values, retold here.

The campaign covered roughly 6,200 compounds. About 2,900 (47%) were called active. No stated cut-off is given here; in the data, active means inhibition above about 50%; inactive means the rest. The set was probably picked from earlier hits. The list shows a part of the results.

The assay can be described thus: Mycobacterium tuberculosis growth inhibition, primary screen (AID 1259343). To be noted: inhibition: at 10 µM, stronger effect = higher value; outcome: 10 uM.
Regarding `O=C(O)c1ccc2c(c1)CCN2C(=O)c1cnn(-c2ccccc2)c1`, the inhibition is 15.4% (inactive).
For `Cc1cc(NC(=O)c2ccccc2C)n(-c2nc3c(c(=O)[nH]2)CCC3)n1`, the inhibition was 100% (active).
Take `CC(C)NC(=O)c1ccc(OCc2cccs2)cc1`: the inhibition is -17.8% (inactive).
For `Cc1ccc(OCc2cc(C(=O)N(C)CC3Cc4ccccc4O3)no2)cn1` (centres undefined), the inhibition entry was “inactive”.
Then `CCCCc1ccc(NC(=O)CCS(=O)(=O)c2ccc(Cl)cc2)cc1`, with -52.4% (inactive); and `COc1cccc(Cc2nsc(Oc3ccc(CC(=O)O)cc3)n2)c1`, with 88.3% (active); and `Cc1occc1C(=O)Nc1cc(Cl)ccc1C(=O)O`, with 62.5% (active).
Consider `CC(C)(C)C(=O)NC(=S)NCCc1ccccc1`, for which the inhibition was 58.1% (active).
Consider `O=C(Cc1ccc(-c2ccccc2)cc1)NCC(c1ccsc1)N1CCCC1` (centres undefined), for which the inhibition is 37.7% (inactive).
Then `COc1ccc(C(C)O)cc1CSc1nc2ccccc2s1` (centres undefined), with 40.5% (inactive); and `O=C(Nc1ccc(-c2ccccc2)cc1)N[C@@H](Cc1ccccc1)C(=O)N1CCC(C(=O)N2CCCCC2)CC1`, with 76.3% (active); and `O=C1N=c2ccc(Br)cc2=C1c1sc(NS(=O)(=O)Cc2ccccc2)nc1O`, with 16.2% (inactive).
The value for `c1ccc(Cn2nnc3c(SCc4cccnc4)ncnc32)cc1` was -31.8% (inactive).
For the compound `c1ccc(CCCc2nc(-c3ccccn3)no2)cc1`, the inhibition is 30.6% (inactive).
Regarding `Cc1sc2ncnc(N(C)Cc3nc(C4CC4)no3)c2c1C`, the inhibition was -15.9% (inactive).
Take `CCc1ccc(N2C(=O)C3N=NN(Cc4nc(-c5cccc(Cl)c5)oc4C)C3C2=O)cc1` (centres undefined): the inhibition was 83.4% (active).
The value for `Cc1sc(NC(=O)CC2(CC(=O)O)CCCCC2)c(C#N)c1C` was -8.62% (inactive); that for `CCCSc1nnnn1-c1ccc(O)cc1` was 55% (active).
The value for `CN(CCO)CC(O)Cn1c2ccc(Br)cc2c2cc(Br)ccc21` (centres undefined) was 69.2% (active); that for `Brc1cccc(OCCN2CCc3ccccc3C2)c1` was 38.6% (inactive); that for `CCCN(C)c1cc(Oc2ccc(C)cc2)ncn1` was 25.2% (inactive).
As to `Brc1cc(CNc2cccnc2N2CCCC2)cs1`, the inhibition is 21.1% (inactive).
`Cc1ccc(Cn2nc(C)c(C=c3s/c(=C\C(=O)C(C)(C)C)[nH]c3=O)c2C)cc1`: the inhibition was 9.64% (inactive).
As to `Cc1ccccc1N1CCN(Cc2cc(C#CCO)cs2)C(C)C1` (centres undefined), the inhibition was -56.2% (inactive).
The value for `O=C(Nc1cccc(Cl)c1Cl)C1COc2ccccc2O1` (centres undefined) was -20.1% (inactive); that for `CC(C)(C)NC(=O)[C@H]1CC[C@H]2[C@@H]3CC[C@H]4NC(=O)C=C[C@]4(C)[C@H]3CC[C@]12C` was 86.4% (active).
`O=C(Nc1nc(-c2ccco2)c(-c2ccco2)s1)c1cnccn1`: the inhibition was -27.4% (inactive).
On to `COc1ccccc1CC(=O)NC1CCSc2ccccc21` (centres undefined), for which the inhibition was -22.7% (inactive).
As to `CCc1ccc(C2C=C(c3ccc(F)cc3)Nc3nnnn32)cc1` (centres undefined), the inhibition is 80.2% (active).
The value for `O=S(=O)(Nc1ccc(Cl)cc1F)c1ccc(Br)cc1Cl` was 71% (active); that for `O=C1NC(=S)SC1=Cc1c(F)cccc1F` was 74.2% (active).
Consider `Cc1nc(N)sc1N=Nc1ccc(Br)cc1`, for which the inhibition is 23.2% (inactive).
Then `Cc1cc(=O)[nH]c(-n2nc(C3CC3)cc2NC(=O)c2ccccc2Cl)n1`, with 101% (active); and `Cc1ccc(CNC(=O)c2c[nH]c3c(c(C)nn3-c3ccccc3)c2=O)cc1`, with 49.8% (inactive).
Then `Cc1cc(NC(=O)C2CC2)sc1C(=O)n1ccnc1`, with 48.7% (inactive); and `Cc1cc(=O)[nH]c(-n2nc(C)cc2NC(=O)c2ccccc2C)n1`, with 101% (active).
The value for `Fc1ccccc1-c1nnc(SCc2cccc3ccccc23)o1` was 85.9% (active); that for `Brc1ccccc1OCc1cnn(-c2ccccc2)n1` was 21.9% (inactive).
Consider `COc1ccc(CC(=O)N2CCC(c3nc(-c4ccc(F)c(F)c4)no3)CC2)cc1`, for which the inhibition is 51.3% (active).
Then `Fc1c(F)c(F)c(Cn2nnc(-c3ccccc3)n2)c(F)c1F`, with 26.7% (inactive); and `CNS(=O)(=O)c1ccc2c(c1)CCN2C(=O)c1ccc(F)cc1F`, with 32% (inactive).
The value for `O=C1CCC(C(=O)Nc2ccc(Oc3ccccc3)cc2)N1` (centres undefined) was 29.5% (inactive).
Then `Cc1ccc2nc(-c3ccccn3)c(NC(C)(C)CC(C)(C)C)n2c1`, with 101% (active); and `CC(C)(C)C(=O)NCCc1cn(-c2ccccc2)c2ccccc12`, with 42.6% (inactive); and `S=c1ccss1`, with 101% (active).
With `Cc1n[nH]c(C)c1CCCCCOc1cccc(Cl)c1`, the inhibition was 99.2% (active).
For `COc1ccc(OCc2cc(C(=O)N(C)CC3CCCCO3)no2)c(Cl)c1` (centres undefined), the inhibition result was “inactive”.
The value for `O=C(NC(=S)Nc1cc(Cl)c(Cl)cc1Cl)C1CC1` was 82.6% (active); that for `COc1cccc(COc2coc(CN3CCCN(S(=O)(=O)c4ccc(OC(F)(F)F)cc4)CC3)cc2=O)c1` was 10.6% (inactive); that for `CC(C)CCCC(C)Nc1ncnc2sccc12` (centres undefined) was 60.5% (active).
Then `CN(Cc1ccccc1C#N)c1ccc2ccccc2c1`, with 30.3% (inactive); and `COc1ccc(Cl)c(NS(=O)(=O)c2cnc(Cl)n2C)c1`, with 25.9% (inactive); and `CCC(C)NC(=O)Cc1csc(SCc2ccc(C)cc2)n1` (centres undefined), with -14.8% (inactive).
The value for `Cc1cccc(C)c1Cn1c(C)c(C(=O)NCc2ccc(Cl)c(Cl)c2)sc1=O` was 16.1% (inactive).
Consider `O=C(O)Cc1ccc(NC(=O)c2cccc(Br)c2)cc1`, for which the inhibition is 89.2% (active).
Then `CS(=O)(=O)Nc1c(Cl)c(Cl)c(Cl)c(Cl)c1Cl`, with 84% (active); and `O=[N+]([O-])c1ccc(C=NC2=NN(c3cccc(C(F)(F)F)c3)CC2)o1`, with 87.8% (active); and `O=C(N1CCc2ccccc2C1)N1c2ccccc2Sc2ccccc21`, with -20% (inactive).
The value for `COc1ccc(NC(=O)c2ccc(-c3ccc(C(C)=O)cc3)o2)cn1` was -28.8% (inactive).
On to `CCc1cc(=O)[nH]c(-n2nc(C)cc2NC(=O)C2CC2)n1`, for which the inhibition was 101% (active).
As for `O=C(NNc1c(Cl)cc(Cl)cc1Cl)C1CCC1`, the inhibition was 47.8% (inactive).
In the case of `Cc1c(Cc2ccccc2)c(=O)oc2cc(OCC(N)=O)ccc12`, the inhibition is 62.1% (active).
The value for `CC1CCc2sc(C(=O)NCc3ccc4c(c3)OCO4)cc2C1` (centres undefined) was -11% (inactive); that for `O=C(Cc1ccc(C(F)(F)F)cc1)Nc1ncccc1O` was 82.2% (active).
Consider `Cc1ccc(OCc2nc(CC(=O)N(C)CC3CCCCC3)cs2)cc1`, for which the inhibition is 79.4% (active).
The value for `CCCc1cc(=O)[nH]c(-n2nc(C)cc2NC(=O)C(C)(C)Oc2ccc(Cl)cc2)n1` was 2.87% (inactive); that for `O=S(=O)(Nc1ccc(Br)cc1F)c1cccs1` was 31.8% (inactive); that for `O=C(c1cc(COc2ccc(-n3cncn3)cc2)on1)N1CCC(c2ccncc2)CC1` was 35.6% (inactive).
As for `COc1ccc2c(=O)c(Oc3ccc(Cl)cc3)coc2c1`, the inhibition was 0.4% (inactive).
As to `COc1ccccc1C(=O)Nc1ccc2c(c1)CN(Cc1c[nH]c3ccccc13)CC2`, the inhibition was 45.8% (inactive).
Consider `COC1CCN(c2ccc(-c3nc(CCCc4ccccc4)no3)cn2)CC1`, for which the inhibition is 51.1% (active).
Then `CCC(C)Nc1nc(-c2ccc(Cl)cc2)cs1` (centres undefined), with -10.8% (inactive); and `Cc1cc(NC(=O)c2cc3ccccc3o2)n(-c2nc(C)c(C)c(=O)[nH]2)n1`, with -29.9% (inactive); and `Cc1nc(-c2ccc(NC(=O)COC3CCCCC3)cc2)cs1`, with 95% (active).
The value for `CC(=O)N[C@H]1CCN(CC(=O)Nc2ccc(Cl)c(C)c2)C1` was 33.5% (inactive); that for `Cc1cc(=O)[nH]c(-n2nc(C3CC3)cc2NC(=O)COc2ccc(Cl)cc2)n1` was 100% (active); that for `O=C(NCCc1ccc(O)cc1)Nc1cccc2c1CCCC2` was 7.1% (inactive).
Consider `O=c1c2c3c(sc2[nH]c(=S)n1CC1CCCO1)CCCC3` (centres undefined), for which the inhibition is 68.2% (active).
With `Cc1ccc(C)c(N=Nc2c(C)[nH]c3ccccc23)c1`, the inhibition was 81.8% (active).
The value for `CC(NC(=O)c1ccc(Cl)c([N+](=O)[O-])c1)c1ccccc1` (centres undefined) was 100% (active); that for `C=CCSc1nc(N)c(C#N)c(CC)c1C#N` was 58.6% (active); that for `O=C(CSC(F)(F)F)Nc1cnn(-c2ccccc2)c1` was 63.6% (active).
For the compound `CCC(=O)N(Cc1ccco1)Cc1cc(NC(=O)c2ccccc2Cl)ccc1N(C)C1CCN(C)CC1`, the inhibition was 39.1% (inactive).
In the case of `CN(Cc1cccc(Cn2cccn2)c1)Cc1cc(-c2ccccc2)no1`, the inhibition was 61.2% (active).
Consider `CCOc1ccc(OCCCOc2ccc(I)cc2)cc1`, for which the inhibition was 92.8% (active).
Turning to `COc1ccc(-c2noc(Cc3ccc(F)c(Br)c3)n2)cn1`, the inhibition was 58.1% (active).
Consider `O=C1c2cccc3cccc(c23)C(=O)N1CCCCCc1n[nH]c(=S)o1`, for which the inhibition was 29.7% (inactive).
Then `CCCc1nnc(-c2cc3ccccc3[nH]2)o1`, with 38.4% (inactive); and `Cc1ccc(NC(=O)CCn2nc3ccccn3c2=O)cc1F`, with 57.8% (active); and `O=C(CCl)Nc1ncc(Cc2ccccc2)s1`, with -18.1% (inactive).
Turning to `CC1(Cc2ccccc2F)C(=O)Nc2ccc(-c3cccnc3)cc21` (centres undefined), the inhibition is 55.3% (active).
Then `NC(Cc1ccc(C(F)(F)F)cc1)c1csc(Nc2cc(Oc3ccccc3)ncn2)n1` (centres undefined), with 59.6% (active); and `O=C(NCCc1ccc(C(F)(F)F)cc1)NCCc1cccs1`, with 31.3% (inactive); and `OCC1(CO)COC(c2ccccc2)=N1`, with 56.2% (active).
For the compound `CC(NC(=O)c1ccc(-c2ccccc2F)s1)C(=O)N1CCCCC1` (centres undefined), the inhibition is 18.5% (inactive).
Take `O=C(NC1CCC(c2ccccc2)CC1)c1n[nH]c2ccccc12` (centres undefined): the inhibition is 25.1% (inactive).
Then `CNc1ncc(CN(C)c2nccc(CCC(F)(F)F)n2)cn1`, with 55.3% (active); and `OCC1(Cc2cccc(Cl)c2)CCCN(Cc2nc(-c3ccc(F)cc3)cs2)C1` (centres undefined), with “inactive”; and `Cc1ccc(-c2nc(SCc3ncc(C(C)C)o3)n[nH]2)cc1`, with 11.4% (inactive).
Then `CCN(CC)CCNc1nc(C23CC4CC(CC(C4)C2)C3)cs1`, with 55.4% (active); and `S=c1nn[nH]n1-c1cccc(Cl)c1`, with 10% (inactive); and `C=CC[P+](N(CCC)CCC)(N(CCC)CCC)N(CCC)CCC`, with 80% (active).
In the case of `O=C(C1c2ccccc2Oc2ccccc21)N(C(=O)N1CCCCC1)c1ccccc1`, the inhibition was 3.02% (inactive).
With `O=S(=O)(Nc1cccc(Br)c1)c1ccc(Cl)s1`, the inhibition is 84.1% (active).

As a reminder, the inhibition is the drop in the measured response relative to a control, in per cent.
